KKLEB cytotox = cytotoxicity in KKLEB CF airway cells, primary screen, cytotoxicity control for CF NF-kB inhibitor project, cell-based, uHTS, fluorescence assay plates; KKLEB CF airway cells viability, ATPlite luminescence, overnight; active compounds read low; cells stimulated with P. aeruginosa culture filtrate; activity change (cytotoxicity), % at 5 µM; hit rate 0.36% among 360,000; AID 602141, 2011;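 active = corrected activity change at or below -50% at 5 µM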
Peg3 prom inh-1 = Peg3 promoter-driven luciferase inhibitors, primary screen, cell-based, HeLa, luciferase luminescence; HeLa PEG-Prom luciferase reporter, overnight; inhibition, % at 20 µM; hit rate 1.7% among 360,000; AID 588405, 2011;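 active = inhibition of at least 50% at 20 µM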
C8 TRAIL sens = viability loss with TRAIL in NB7+C8 cells, primary screen, TRAIL sensitizer project, cell-based, ATPlite luminescence | inhibition (viability loss, TRAIL sensitization), % at 10 µM | hit rate 1% among 360,000;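 active = compounds causing at least 50% loss of cell viability in the single-dose screen, relative to plate controls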
PPC-1+TRAIL kill = compounds killing PPC-1 cancer cells with TRAIL present, primary screen, TRAIL potentiator project, ATPLite luminescence, uHTS | hit rate 0.41% among 220,000 | PPC-1 cells + TRAIL, ATPLite viability luminescence | cell killing (% activity), % at 4 µM or 5 µM;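 active = cell killing above 50% in the first pass at 4 µM, then a duplicate retest at 5 µM averaging 50% or more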;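 also: plate controls were cells with TRAIL plus DMSO for no effect and medium-only wells lacking cells for full effect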
CF NFkB inh = inhibitors of PAF-induced NF-kB signaling, primary screen, cell-based, GFP fluorescence, uHTS; hit rate 0.86% among 360,000; KKLEB NF-kB-GFP reporter, GFP fluorescence overnight; inhibition, % at 5 µM;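 active = at least 50% inhibition at 5 µM, scaled per plate between neutral and stimulator controls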;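 also: PAF is a Pseudomonas aeruginosa culture filtrate used as stimulus; plate controls were PAF-stimulated DMSO wells for no effect and unstimulated DMSO wells for full effect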
HIF-2a block = HIF-2a reporter inhibitors, primary screen, luminescence, 786-0 RCC cells; inhibition, % at 18.8 µM; 786-0 RCC cells HIF-2a reporter, luciferase luminescence, overnight; AID 624352, 2012; hit rate 0.72% among 360,000;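 active = inhibition of the luminescence signal of 40% or more relative to plate controls, in a single-dose primary screen at 18.75 µM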
Peg3 prom inh-2 = Peg3 promoter reporter inhibitors, retest, confirmation, cell-based, HeLa, luciferase reporter, single concentration. shares compounds with Peg3 prom inh-1. HeLa PEG-Prom luciferase reporter, luminescence, overnight. hit rate 84% among 1,300. inhibition, % at 20 µM;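 active = at 20 µM dose, 40% or more inhibition averaged across four replicates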
Active calls of the source: *; . = no result shown. Most compounds without a hit are left out; they make up all but 3.1% or so of the library.

SMILES	KKLEB cytotox	Peg3 prom inh-1	C8 TRAIL sens	PPC-1+TRAIL kill	CF NFkB inh	HIF-2a block	Peg3 prom inh-2
Cc1ccc2oc(-c3cccc(NC(=O)Cn4cnc5c(=O)n(C)c(=O)n(C)c54)c3)nc2c1	.	.	.	29	.	.	.
Cc1nc2c(C)c(C)c(C)c(C)c2nc1C	-16	6	1	1	7	21	.
O=C1/C(=C/c2ccccc2)CCc2ccc(Cl)nc21	4	76*	24	.	-4	12	11
COc1cc(OC)c(OC)cc1CCC(C)NCCC(c1ccccc1)c1ccccc1 (configuration not stated)	-11	97*	18	.	5	4	88*
COc1ccc(-c2cc(C(F)F)n3ncc(C(=O)n4ccnc4C)c3n2)cc1	-32	55*	13	8	74*	31	95*
COc1cccc2[nH]c3ccccc3c(=O)c12	-10	-16	2	.	-24	-11	.
CCc1ccc(Oc2coc3cc(OCC(=O)Nc4cc(C)ccc4C)ccc3c2=O)cc1	-20	54*	18	6	14	5	43*
Cc1ccc(NC(=S)NC(NC(=O)c2ccccc2)C(Cl)(Cl)Cl)c(C)c1 (configuration not stated)	19	35	-5	0	-1	31	.
COc1ccc(C)cc1Nc1n[n+](-c2ccccc2)c(-c2ccc(N(C)C)cc2)s1	4	62*	39	.	23	-32	50*
NC(N)=NN=C1c2ccccc2-c2ccccc21	8	-1	0	.	-16	12	.
Cc1ccc(/C=C2\SC(=S)N(CCCC(=O)NC3CCCC3)C2=O)cc1	8	54*	-13	.	14	74*	49*
CC(C)NC(=O)C(c1ccc(F)cc1)N(C(=O)CCC(=O)Nc1ccccn1)c1cccc(F)c1 (configuration not stated)	12	0	-12	.	4	14	.
O=C(Nc1ccc(F)cc1)C(c1ccnc2ccccc12)N1CCN(C(=O)c2ccco2)CC1 (configuration not stated)	.	.	5	.	.	15	.
Cc1ccc(C(=O)N(CCCN(C)C)c2nc3ccc(Cl)cc3s2)cc1C	-21	56*	23	24	31	-29	93*
N#C/C(=C\c1ccccc1O)C(=O)Nc1ccccn1	-2	0	-1	.	13	-15	.
Cc1nn(CC(=O)NCc2ccc(OC(C)C)cc2)c(=O)c2cc(-c3ccccc3)nn12	-3	51*	-1	.	8	10	15
CC1(C)CC(NC(=O)c2sc3cc(Cl)ccc3c2Cl)CC(C)(C)N1	-13	91*	12	23	5	-48	100*
CC(C)(C)OC(=O)[C@H](Cc1ccccc1)NC(=O)c1[nH]cnc1C(=O)Nc1ccc(Cl)cc1	-2	85*	24	18	16	-1	29
CC(C)(C)OC(=O)NCCCCCNC(=O)c1[nH]cnc1C(=O)N[C@@H](Cc1ccccc1)C(=O)OC(C)(C)C	-3	51*	-2	.	3	16	40
Cc1ccc(-c2nn(-c3ccccc3)cc2CSC(=N)N)cc1	-6	101*	23	13	-8	-26	41*
O=C(CN1C(=O)NC2(CCCc3ccccc32)C1=O)Nc1cc(F)ccc1F (configuration not stated)	13	-2	4	.	-20	-8	.
CC(C)N1C/C(=C/c2ccsc2)C(=O)/C(=C/c2ccsc2)C1	8	103*	-2	34	-54	29	35
COc1ccc2nc3n(c(=O)c2c1)-c1cc2ccccc2cc1C(=O)NC3Cc1ccc(O)cc1 (configuration not stated)	-1	78*	12	.	-4	17	86*
Cc1cccc(COC[C@H](Cc2ccccc2)N2CCN(C(=O)c3ccc(Cl)c(Cl)c3)CCC2=O)c1	.	.	-8	.	.	-4	.
NC(CO)c1csc(Nc2ccc(C(=O)c3ccccc3)cc2)n1 (configuration not stated)	-11	-22	-8	.	14	-27	.
SMILES	KKLEB cytotox	Peg3 prom inh-1	C8 TRAIL sens	PPC-1+TRAIL kill	CF NFkB inh	HIF-2a block	Peg3 prom inh-2
CCC(C)NC(=O)c1c(N)n(/N=C/c2cccnc2)c2nc3ccccc3nc12 (configuration not stated)	-6	50*	32	-4	-2	-44	15
Cc1cccc(OCC(=O)O/N=C(\N)c2ccccn2)c1	1	-207	1	8	-4	-211	.
CCCCC1CCC(C(=O)N(CC(C)C)c2c(N)n(CCCC)c(=O)[nH]c2=O)CC1 (configuration not stated)	-11	14	23	.	13	18	.
COc1ccc(-c2cc(C(=O)N(C)Cc3ccccc3F)c3ccccc3n2)cc1OC	-20	61*	21	.	19	3	60*
COc1cc(-c2cc(C(=O)N(C)Cc3ccccc3)c3ccccc3n2)cc(OC)c1OC	-5	56*	10	.	-24	10	52*
CCn1c2ccc(F)cc2c2nnc(SCCN3CCCCC3)nc21	-1	8	9	.	-25	5	.
CC(=O)n1cc([C@H]2C=C(C(=O)NCc3ccccc3)O[C@@H](OCc3ccc(CO)cc3)C2)c2ccccc21	-1	55*	5	11	13	34	47*
COC(=O)c1ccccc1-c1ccc(/C=N/Nc2nc(N3CCCC3)nc(N3CCCC3)n2)o1	6	52*	-4	-32	-13	14	56*
O=C1NC(=O)C2(CCCCCC2)N1	0	-3	-2	.	0	11	.
CCS(=O)(=O)c1nnnn1-c1ccccc1S(C)(=O)=O	1	58*	-18	9	29	21	38
COc1ccc2[nH]c(=O)c(CN(CCO)S(=O)(=O)c3c(C)ccc4nsnc34)cc2c1	0	-4	5	4	17	22	.
O=C1[C@H](Cc2ccccc2)NCCCC[C@@H](c2ccco2)N1Cc1ccccc1	-13	6	-1	.	21	7	.
CCOc1cc(CNCCO)cc(Br)c1OCc1ccccc1Cl	-6	106*	10	10	13	8	74*

Screens: PubChem, Sanford-Burnham Center for Chemical Genomics
